Screens from PubChem BioAssay.
LmPK inhibitor – qHTS Assay for Inhibitors of Leishmania Mexicana Pyruvate Kinase (LmPK); AID 1721, 2009; purified LmPK, Kinase-Glo ATP luminescence, 1 h; actives 0.37% (n = 290,000); Potency, µM (titrated, usually from 57.5 µM), without a hit: at the top dose activity change, negative = inhibition, most hits filed as inhibitors; Q27686; note: potency is the fitted concentration of half-maximal effect; % is set by controls: 0 for no effect and ±100 for the full control effect
Target sequence (Q27686 whole entry, looked up): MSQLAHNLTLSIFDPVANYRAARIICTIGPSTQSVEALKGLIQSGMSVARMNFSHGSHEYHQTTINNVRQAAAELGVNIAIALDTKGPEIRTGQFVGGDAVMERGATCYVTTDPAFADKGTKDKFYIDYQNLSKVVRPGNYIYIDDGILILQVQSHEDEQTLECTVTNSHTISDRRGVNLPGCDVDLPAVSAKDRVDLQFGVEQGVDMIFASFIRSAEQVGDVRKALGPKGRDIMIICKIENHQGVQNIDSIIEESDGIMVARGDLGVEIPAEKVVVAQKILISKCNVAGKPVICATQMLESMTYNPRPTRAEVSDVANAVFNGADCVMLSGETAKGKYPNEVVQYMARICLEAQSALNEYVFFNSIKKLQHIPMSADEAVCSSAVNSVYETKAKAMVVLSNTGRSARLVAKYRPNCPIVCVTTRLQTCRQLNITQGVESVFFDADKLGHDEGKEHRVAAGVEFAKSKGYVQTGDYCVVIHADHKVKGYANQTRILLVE
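0.1 nM LmPK, 0.5 mM PEP, 0.1 mM ADP; 50 mM imidazole pH 7.2, 7 mM MgCl2, 50 mM KCl; 1 h RT. Kinase-Glo luminescence readout, normalized to no-enzyme (full inhibition) and uninhibited wells.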
CHX counter – Cycloheximide Counterscreen for Small Molecule Inhibitors of Shiga Toxin; actives 12% (n = 300,000); max response, %; cell reporter, cycloheximide protein synthesis inhibition counterscreen; in the data active = max response mostly above about 13%, no sharp cut-off; inactive = mostly below about 14%; note: read at 38.3 µM for the half of the compounds with a filed dose; 0% is about no effect
Giardia FBPA inh – qHTS Assay for Inhibitors of Fructose-1,6-bisphosphate Aldolase from Giardia Lamblia | A8B2U2 | purified Giardia FBPA | Potency, µM (series often up to 59.6 µM), for the others: at the top dose activity, negative = inhibition, most hits filed as inhibitors | actives 0.71% (n = 290,000); note: potency is the fitted concentration of half-maximal effect; % is set by controls: 0 for no effect and ±100 for the full control effect; nearly all actives have a fitted effect of over 55% in size
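40 nM FBPA preincubated 10 min at RT with compound (up to 57.5 uM final), then substrate plus GAPDH/TPI/NAD/arsenate coupling and diaphorase/resazurin added. Fluorescence read after 20 min at RT, 525/598 nm.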
RE007 growth inh – qHTS Assay for Inhibitors of the HIV-1 protein Vpr; S. pombe RE007 Vpr strain, BacTiter-Glo ATP luminescence, 24 h; Potency, µM (titrated, usually from 92.2 µM), for the others: at the highest dose activity change, negative = less growth, most hits filed as inhibitors; actives 0.21% (n = 360,000); AID 651644, 2012; active = well fitted falling curve with a large enough effect; inconclusive = small, poorly fitted or top-dose-only effect; inactive = no such curve, though single readings can be large or run the other way; note: potency is the fitted concentration of half-maximal effect; % is set by controls: 0 for no effect and ±100 for the full control effect; nearly all actives have a fitted effect of over 50% in size
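Fission yeast RE007 carrying one integrated HIV-1 vpr copy, seeded at OD 0.01 in PMG+AL medium with 23 nL pinned compound. Grown 24 h at 30 degrees; viability read by BacTiter-Glo luminescence after 5 min.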
Shiga toxin inh – A qHTS for Small Molecule Inhibitors of Shiga Toxin | Vero cells, Shiga toxin protein synthesis inhibition reporter | inhibition, % at 38.7 µM | actives 9.2% (n = 290,000); in the data active = inhibition mostly above about 28%, no sharp cut-off; inactive = mostly below about 43%; note: 0% is about no effect
Tb PYK inh – qHTS of Trypanosoma Brucei Inhibitors; TbPYK enzyme, Kinase-Glo Plus ATP luminescence, 45 min; pyruvate kinase (Trypanosoma brucei), Q57TT1; actives 0.12% (n = 410,000); AID 624173, 2012; Potency, µM (doses to about 76.8 µM), for the others: at the top dose activity, negative = inhibition, actives largely listed as inhibitors; note: potency is the fitted concentration of half-maximal effect; % is set by controls: 0 for no effect and ±100 for the full control effect; nearly all actives have a fitted effect of over 50% in size
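Luminescence from Kinase-Glo Plus, added after a 45-minute room-temperature reaction, served as the end-point read-out. The enzyme and substrate were preincubated with compound before ADP (130 uM final) initiated turnover. Concentration-effect curves came from normalized qHTS data.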
Starred values were filed as active, the others as inactive; u = inconclusive; x = no result given; [ ] = another dose, or the depositor's remark. The full list was thinned out, with hits kept by preference. Unless noted, calls come from the whole dose curve; as a rule, active = well fitted curve in the direction sought with a large enough effect; inconclusive = small, poorly fitted or top-dose-only effect, or another doubt; inactive = no such curve, though single readings can be large; an effect the other way counts as inactive or inconclusive.

SMILES	LmPK inhibitor	CHX counter	Giardia FBPA inh	RE007 growth inh	Shiga toxin inh	Tb PYK inh
Cc1csc2c(N3CCC(C(=O)O)CC3)ncnc12	-7%	6	6%	0%	-1	0%
COC(=O)c1sccc1NC(=O)c1ccc2c(c1)OCO2	1%	7	0%	-7%	-8	-3%
Fc1cccc(F)c1/C=C/c1ccc2ccccc2n1	8.9µM*	24*	-24%	u	54*	u
CCN(CC)CC(=O)Nc1c(C)cccc1C	4%	-2	12%	-1%[18.4 µM]	13	-2%
CC[C@@]12C(=O)N(c3ccc(OC)cc3)C(=O)N1[C@H](c1cccc(C)c1)[C@@H]1C(=O)N(Cc3ccccc3)C(=O)[C@@H]12	0%	-2	-3%	4%	-2	-5%
O=[N+]([O-])c1ccc(N/N=C/c2ccc(OCc3cccc4ccccc34)cc2)nc1	0%	18*	10%	14%	33	-1%
C/C(=N/NC(=O)c1ccc2c(c1)OCCO2)c1ccc([N+](=O)[O-])cc1	2%	15*	5%	9%	21*	3%
CCN1CCN(C(c2ccc(F)cc2)c2c(O)cc(C)n(CCOC)c2=O)CC1 (stereo unspecified)	x	x	x	x	x	-7%
Cc1ccccc1Nc1nc(N)nc(COC(=O)c2ccco2)n1	x	x	x	-10%	x	-10%
Cc1ccc(-n2c(=O)c3ccc(C(=O)NCc4ccccc4Cl)cc3n(CC(=O)Nc3cccc(F)c3)c2=O)cc1	x	x	x	x	x	0%
C(=N\N1CCOCC1)/c1nc(-c2ccccc2)n2ccccc12	-1%	11	-21%	15%	-2	-1%
CCc1ccc(-c2nc(CS(=O)CC(=O)NCCc3ccccc3)c(C)o2)cc1 (stereo unspecified)	9%	21*	x	3%	43	0%
CC(C)CSc1nnc2c(n1)[nH]c1ccccc12	4%	32*	4%	7%	43	9%
COc1ccc(NC(=O)N2C[C@H]3CON(C)[C@H]3C[C@H]2c2ccc(N3CCCCC3)cc2)cc1	x	x	x	5%	x	-13%
CC1(C)Cc2c(cnn2-c2ccccc2)C(NC(=O)CCCn2cncn2)C1 (stereo unspecified)	1%	24*	x	-12%	29	11%
CCN(CC)c1ccc(/C=N/O)cc1	4%	17*	-6%	6%	41	0%
CCOc1ccc(NS(=O)(=O)c2c(C)nc3sc(C)c(C)n3c2=O)cc1	x	x	x	x	x	-1%
O=C(CSc1nc2ccccc2s1)N/N=C/c1ccccc1C(=O)O	5%	52*	9%	-2%	91*	4%
O=C(Nc1ccc2c(c1)OCCO2)C(=S)NCc1ccccc1	-4%	49*	-5%	3%	82*	-1%
Cc1cc(C)nc(OC(=O)c2ccc(Cl)cc2Cl)n1	-1%	17*	-4%	x	-17	x
O=C(C1CCN(S(=O)(=O)c2cccnc2)CC1)N1CCN(c2ccccc2Cl)CC1	-2%	26*	5%	-3%	29	4%
COC(=O)c1ccc(SCc2cnc(Cl)s2)cc1	4%	30*	3%	-3%	130*	0%
O=C(CCc1nnc(Cc2c[nH]c3ccccc23)o1)NC1CCCC1	1%	0	-4%	5%	-1	-14%
Cc1ccsc1C(=O)N1CCCC(CCC(=O)NCc2ccccc2F)C1 (stereo unspecified)	6%	15*	2%	-4%	29	2%
O=C(Nc1ncc([N+](=O)[O-])s1)c1ccco1	u	37*	x	u	68*	-13%
SMILES	LmPK inhibitor	CHX counter	Giardia FBPA inh	RE007 growth inh	Shiga toxin inh	Tb PYK inh
O=C(C/C=N/OCc1ccc(Cl)cc1Cl)c1ccc(Cl)cc1	-5%	4	1%	4%	59	2%
O=C(Cn1c(=O)oc2ccccc21)Nc1ccc(F)c(F)c1	4%	-2	10%	3%	6	3%
Cc1ccc(/C=N/NC(=O)c2c[nH]c3ccccc23)s1	0%	30*	x	8%	77*	5%
CC(C)C[C@H](N)c1nnc(S(=O)(=O)Cc2ccc(F)cc2)o1	5%	42*	24%	-28%	71	4%
O=C1C(O)=C(O)C(=O)C(O)=C1O	x	x	13µM*	x	x	-12%
NC(=O)COC(=O)c1c2c(nc3ccccc13)CCCCC2	-6%	7	4%	3%	-23	-2%
CCOC(=O)c1cn2nc(Oc3ccc(C(=O)OC)cc3)ccc2n1	-2%	1	10%	1%	-1	1%
CC1=CC(C)(C)Nc2ccc(OC(=O)CN3C(=O)c4ccccc4C3=O)cc21	4%	35*	-10%	-19%	55*	-8%
COc1ccc(-c2nsc(SCC(=O)NCC3CCCO3)n2)cc1 (stereo unspecified)	0%	32*	-4%	-4%	65*	-10%
Cc1ccc(NC(=O)c2cc(-c3ccccc3)nn2-c2ccccc2)cc1	-1%	-2	-9%	-5%	-15	-8%
CCOC(=O)COc1ccc(C)cc1C(=O)c1ccn2nc(-c3ccc(Cl)cc3)cc2n1	x	x	x	x	x	-12%
COc1ccc2sc(N(CCN(C)C)C(=O)c3ccc4ccccc4c3)nc2c1	2%	21*	-27%	-10%	21	4%
O=C(N/N=C/C(Cl)=C/c1ccccc1)c1ccccc1F	8%	56*	-12%	-2%	80*	-5%
CC(C)(C)NC(=O)CSc1ncccc1-c1nc2ccccc2[nH]1	3%	26*	-5%	3%	26*	-2%
O=C(N=C1c2ccccc2CN1c1cccc(Cl)c1)c1cccnc1	1%	34*	-4%	5%	26*	6%
NC(=O)c1nn(-c2ccccc2)nc1N	-15%	18*	-12%	2%	16	2%
COc1ccc(-c2ccc(CO)o2)cc1N	11%	31*	-8%	7%	55*	-2%
C[N+](C)(C)CCOP(=O)(O)OP(=O)([O-])OCC1OC(n2ccc(N)nc2=O)[C@H](O)[C@@H]1O (stereo partly specified)	x	x	x	x	x	1%
Cc1c(Cl)cccc1NC(=O)CSc1nc(=O)[nH]c2c1CCC2	x	x	x	x	x	-4%
